# Source: PubChem BioAssay AID434994 (NMMLSC, 2010)
# This is one part of the list. Unmarked numbers belong to inactive results.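 Rule for the calls: active = superoxide signal below 65% of the plate average of sample wells; inactive = the rest.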
# Test: retest of yeast aging ROS inhibitors – cherry picked compounds, confirmation (AID 434994);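 note: cells aged with compound for 7 days at 30 degrees C before staining; 100% equals mean DHE fluorescence of all compound wells on the plate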
# Conditions: S. cerevisiae aging, superoxide DHE fluorescence; at 10 µM; active compounds read low
row,Compound,superoxide response (% of plate)
1,Cc1ccccc1NC(=O)NCC1CCN(Cc2cccc(Cl)c2)CC1,94.6%
2,COc1cccc(NC(=O)NCCN2CCCCC2)c1,101%
3,COc1ccc(NC(C)=O)cc1NC(=O)CN1CCN(c2ccccn2)CC1,103%
4,COc1cc(NC(=O)CSc2ccc(-c3cccnc3)nn2)cc(OC)c1,123%
5,Cc1cc2oc(C(=O)Nc3c(C)n(C)n(-c4ccccc4)c3=O)c(C)c2cc1Cl,93.5%
6,COC(=O)CNC(=O)c1ccc(OC2CCN(C(=O)C3CC3)CC2)cc1,103%
7,O=C(Nc1cccc(Cl)c1Cl)c1ccccc1NC(=O)C1CC=CCC1C(=O)O (configuration not stated),101%
8,O=C(CN1CCN(c2ccccn2)CC1)Nc1ccc(Br)cc1,111%
9,Cn1c(Nc2ccccc2)cc(=O)n(C)c1=O,100%
10,CC(=O)c1ccc2c(c1)c1ccccc1n2CC(C)C,107%
11,CCCC(C)C(=O)OCC(=O)Nc1c(Br)cc(C)cc1Br (configuration not stated),101%
12,O=[N+]([O-])c1ccc2c(c1)Nc1nc3ccccc3nc1N2,82.5%
13,NC(=S)Nc1c(Cl)cccc1Cl,109%
14,Cc1cc(C(F)F)n2nc(C(=O)Nc3ccc(S(=O)(=O)NC45CC6CC(CC(C6)C4)C5)cc3)nc2n1,111%
15,Cc1cc(=O)n2[nH]c(-c3cccc(Cl)c3)cc2n1,98.1%
16,O=C(O)c1ccc(F)c(S(=O)(=O)Nc2ccccc2)c1,101%
17,CC(C)(C)NC(=O)COc1ccc(CNc2ccc3[nH]c(=O)[nH]c3c2)cc1,96.2%
18,COc1ccc(CCNC(=O)c2ccccc2-c2ccccc2C(=O)O)cc1OC,108%
19,Cc1ccc(-c2nc(CS(=O)CC(=O)N3CCN(c4ncccn4)CC3)c(C)o2)cc1 (configuration not stated),92.5%
20,Cc1ccc(-c2nc(CSCC(=O)NC3CCN(Cc4ccccc4)CC3)c(C)o2)cc1,101%
21,CNC(=O)c1cccc2nc3ccccc3nc12,79.8%
22,CCn1c2ccccc2c2cc(CC(N)=O)ccc21,111%
